From PubChem BioAssay AID1159580 (chemical genetic matrix, 2015)
Values joined by “and” are separate entries in the source; they are usually repeats but may differ in a detail not shown here. Identical values can stand only once. The campaign covered roughly 5,500 compounds. About 2,000 (36%) were called active. About 18% were inconclusive and are not listed. No stated cut-off is given here; in the data, active means normalized growth mostly below about 0.91 (no sharp cut-off); inconclusive means no clear call, values can overlap the other calls; inactive means mostly above about 0.92. The list shows a part of the results.

Assay: chemical genetic growth profiling, strain panel (AID 1159580);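 further: tested at 20 µM; growth read once vehicle control cultures reached saturation at 30 °C; 1 = growth at the plate median or of vehicle wells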
Details: S. cerevisiae deletion strains, growth OD
[1] = locus YAR019C, strain CDC15, stronger effect = lower value
[2] = locus YBL105C, strain PKC1, stronger effect = lower value
[3] = locus YBR135W, strain CKS1, stronger effect = lower value
[4] = locus YBR136W, strain MEC1, stronger effect = lower value
[5] = locus YBR160W, strain CDC28, stronger effect = lower value
[6] = locus YDL017W, strain CDC7, stronger effect = lower value
[7] = locus YDL028C, strain MPS1, stronger effect = lower value
[8] = locus YDL101C, strain DUN1, stronger effect = lower value
[9] = locus YDL108W, strain KIN28, stronger effect = lower value
[10] = locus YDL132W, strain cdc53, stronger effect = lower value
[11] = locus YDL214C, strain PRR2, stronger effect = lower value
[12] = locus YDR052C, strain DBF4, stronger effect = lower value
[13] = locus YDR054C, strain cdc34, stronger effect = lower value
[14] = locus YDR226W, strain ADK1, stronger effect = lower value
[15] = locus YDR477W, strain SNF1, stronger effect = lower value
[16] = locus YER123W, strain YCK3, stronger effect = lower value
[17] = locus YER133W, strain GLC7, stronger effect = lower value
[18] = locus YFL009W, strain cdc4, stronger effect = lower value
[19] = locus YFL029C, strain CAK1, stronger effect = lower value
[20] = locus YFR003C, strain YPI1, stronger effect = lower value
[21] = locus YFR019W, strain FAB1, stronger effect = lower value
[22] = locus YFR028C, strain CDC14, stronger effect = lower value
[23] = locus YGR040W, strain KSS1, stronger effect = lower value
[24] = locus YGR052W, strain FMP48, stronger effect = lower value
[25] = locus YGR092W, strain DBF2, stronger effect = lower value
[26] = locus YHR030C, strain SLT2, stronger effect = lower value
[27] = locus YHR079C, strain IRE1, stronger effect = lower value
[28] = locus YHR082C, strain KSP1, stronger effect = lower value
[29] = locus YHR205W, strain SCH9, stronger effect = lower value
[30] = locus YIL147C, strain SLN1, stronger effect = lower value
[31] = locus YJL095W, strain BCK1, stronger effect = lower value
[32] = locus YJL128C, strain PBS2, stronger effect = lower value
[33] = locus YJL157C, strain FAR1, stronger effect = lower value
[34] = locus YJR016C, strain ILV3, stronger effect = lower value
[35] = locus YJR066W, strain TOR1 (second series), stronger effect = lower value
[36] = locus YJR066W, strain TOR1, stronger effect = lower value
[37] = locus YKL048C, strain ELM1, stronger effect = lower value
[38] = locus YKL067W, strain YNK1, stronger effect = lower value
[39] = locus YKL101W, strain HSL1, stronger effect = lower value
[40] = locus YKL193C, strain SDS22, stronger effect = lower value
[41] = locus YKL203C, strain TOR2, stronger effect = lower value
[42] = locus YLR113W, strain HOG1, stronger effect = lower value
[43] = locus YLR133W, strain CKI1, stronger effect = lower value
[44] = locus YLR403W, strain SFP1, stronger effect = lower value
[45] = locus YML070W, strain DAK1, stronger effect = lower value
[46] = locus YMR001C, strain CDC5, stronger effect = lower value
[47] = locus YMR205C, strain PFK2 (second series), stronger effect = lower value
[48] = locus YMR277W, strain FCP1, stronger effect = lower value
[49] = locus YNL006W, strain LST8, stronger effect = lower value
[50] = locus YNL020C, strain ARK1, stronger effect = lower value
[51] = locus YNL161W, strain CBK1, stronger effect = lower value
[52] = locus YNL183C, strain NPR1, stronger effect = lower value
[53] = locus YNL207W, strain RIO2, stronger effect = lower value
[54] = locus YNL222W, strain SSU72, stronger effect = lower value
[55] = locus YNL307C, strain MCK1 (second series), stronger effect = lower value
[56] = locus YOL078W, strain AVO1, stronger effect = lower value
[57] = locus YOL136C, strain PFK27, stronger effect = lower value
[58] = locus YOR061W, strain CKA2, stronger effect = lower value
[59] = locus YOR119C, strain RIO1, stronger effect = lower value
[60] = locus YOR231W, strain MKK1, stronger effect = lower value
[61] = locus YOR329C, strain SCD5, stronger effect = lower value
[62] = locus YPL031C, strain PHO85, stronger effect = lower value
[63] = locus YPL153C, strain RAD53, stronger effect = lower value
[64] = locus YPL204W, strain HRR25, stronger effect = lower value
[65] = locus YPL209C, strain IPL1, stronger effect = lower value
[66] = locus YPL256C, strain CLN2, stronger effect = lower value
[67] = locus YPR025C, strain CCL1, stronger effect = lower value
[68] = locus YPR106W, strain ISR1, stronger effect = lower value
[69] = locus YPR111W, strain DBF20, stronger effect = lower value
[70] = strain NNK1, stronger effect = lower value
[71] = strain TSCII, stronger effect = lower value

Measured: normalized growth

CCCc1nc(-c2ccccn2)[nH]c(=O)c1CC1CC1
active: locus YAL013W, strain DEP1, stronger effect = lower value 0.861 | locus YBR229C, strain ROT2, stronger effect = lower value 0.727 | locus YDL134C, strain PPH21, stronger effect = lower value 0.862 | locus YEL061C, strain CIN8, stronger effect = lower value 0.611 | locus YGR078C, strain PAC10, stronger effect = lower value 0.842 | locus YGR229C, strain SMI1, stronger effect = lower value 0.886 | locus YHR087W, strain rtc3, stronger effect = lower value 0.754 | locus YJL187C, strain SWE1, stronger effect = lower value 0.829 | locus YJR075W, strain HOC1, stronger effect = lower value 0.879 | locus YKL190W, strain CNB1, stronger effect = lower value 0.698 | locus YLR039C, strain RIC1, stronger effect = lower value 0.489 | locus YLR085C, strain ARP6, stronger effect = lower value 0.218 | locus YLR262C, strain YPT6, stronger effect = lower value 0.757 | locus YML094W, strain GIM5, stronger effect = lower value 0.534 | locus YMR219W, strain ESC1, stronger effect = lower value 0.916 | locus YMR263W, strain SAP30, stronger effect = lower value 0.889 | locus YMR307W, strain GAS1, stronger effect = lower value 0.386 | locus YNL128W, strain TEP1, stronger effect = lower value 0.869 | locus YNL153C, strain GIM3, stronger effect = lower value 0.84 | locus YNL298W, strain CLA4 (second series), stronger effect = lower value 0.601 | locus YNR030W, strain Alg12, stronger effect = lower value 0.498 | locus YPL055C, strain LGE1, stronger effect = lower value 0.738 | locus YPL241C, strain CIN2, stronger effect = lower value 0.648 | locus YPR135W, strain CTF4, stronger effect = lower value 0.413
inactive: [1] 0.947 | [2] 0.955 | [3] 0.955 | [4] 0.952 | [5] 0.96 | [6] 0.956 | [7] 0.937 | [9] 0.956 | [10] 0.948 | [11] 0.944 | [12] 0.962 | [13] 0.93 | [14] 0.954 | [15] 0.945 | [16] 0.903 | [17] 0.952 | [18] 0.942 | [19] 0.935 | [20] 0.958 | [21] 0.968 | [22] 0.96 | [23] 0.936 | [24] 1.01 | [25] 0.865 | [27] 0.853 | [28] 0.968 | [29] 0.98 | [30] 0.945 | [31] 0.915 | [32] 0.96 | [33] 0.928 | [34] 0.953 | locus YJR043C, strain POL32, stronger effect = lower value 0.923 | [35] 0.849 | [36] 0.887 | [37] 0.956 | [38] 0.954 | [39] 0.933 | [40] 0.952 | [41] 0.98 | locus YLR058C, strain SHM2 (second series), stronger effect = lower value 0.938 | [42] 0.88 | [43] 0.938 | [44] 0.94 | [45] 0.959 | [46] 0.949 | [47] 0.939 | [48] 0.953 | [49] 0.966 | [50] 0.937 | [51] 0.957 | [52] 0.93 | [53] 0.94 | [54] 0.959 | [55] 0.937 | locus YNL322C, strain KRE1, stronger effect = lower value 0.975 | [56] 0.951 | [57] 0.959 | [58] 0.925 | [59] 0.937 | [60] 0.881 | [61] 0.952 | [62] 0.941 | [63] 0.926 | [64] 0.927 | [65] 0.958 | [66] 0.9 | [67] 0.949 | [68] 0.979 | [69] 0.973 | [70] 0.962 | [71] 0.949
0.292 (active) and 0.919 (inactive): [26]
0.948 (inactive) and 0.899 (active): [8]

Cc1nc(-c2ccccn2)[nH]c(=O)c1Cc1c(Cl)cccc1Cl
inactive: [1] 0.967 | [2] 0.962 | [3] 0.956 | [4] 0.954 | [5] 0.963 | [6] 0.961 | [7] 0.95 | [8] 0.965 | [9] 0.954 | [10] 0.941 | [11] 0.861 | [12] 0.96 | [13] 0.928 | [14] 0.959 | [15] 0.871 | [16] 0.726 | [17] 0.872 | [18] 0.965 | [19] 0.957 | [20] 0.959 | [21] 0.906 | [22] 0.972 | [23] 0.859 | [24] 0.871 | [25] 0.762 | [26] 0.985 | [27] 0.842 | [28] 0.893 | [29] 0.939 | [30] 0.946 | [31] 0.892 | [32] 0.928 | [33] 0.823 | [34] 0.952 | [35] 0.769 | [36] 0.864 | [37] 0.941 | [38] 0.881 | [39] 0.853 | [40] 0.951 | [41] 0.899 | [43] 0.889 | [44] 0.858 | [45] 0.84 | [46] 0.956 | [47] 0.876 | [48] 0.952 | [49] 0.952 | [50] 0.845 | [51] 0.958 | [52] 0.9 | [53] 0.951 | [54] 0.956 | [55] 0.843 | [56] 0.964 | [57] 0.866 | [58] 0.827 | [59] 0.887 | [60] 0.86 | [61] 0.958 | [62] 0.869 | [63] 0.805 | [64] 0.84 | [65] 0.956 | [66] 0.94 | [67] 0.964 | [68] 0.985 | [69] 0.973 | [70] 0.96 | [71] 0.949
active: [42] 0.837
